Active and inactive are the calls of the source.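 Rule for the calls: active = normalized viability below 100% at a tested concentration; inactive = the rest.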
experiment: ovarian cancer cell viability with rucaparib, profiling panel, oncology-focused library, rucaparib conditional (AID 1508598); details: patient-derived ovarian cancer cells, CellTiter-Glo viability, 144 h; at 5 µM; OCI-P5x cells; without rucaparib; hits give low values

SMILES | viability
CC(C)[C@@]12O[C@@H]1[C@@H]1O[C@]13[C@]1(O[C@@H]1C[C@@H]1C4=C(CC[C@@]13C)C(=O)OC4)[C@@H]2O | 6.87% (active)
C/C(=C\c1csc(C)n1)[C@H]1C[C@@H]2O[C@]2(C)CCC[C@H](C)[C@H](O)[C@@H](C)C(=O)C(C)(C)[C@H](O)CC(=O)O1 | 15.4% (active)
C/C(=C\c1csc(C)n1)[C@H]1C[C@@H]2O[C@@H]2CCC[C@H](C)[C@H](O)[C@@H](C)C(=O)C(C)(C)[C@H](O)CC(=O)O1 | 17.3% (active)

Reference: PubChem BioAssay
